Data on nine compounds can be found in PubChem BioAssay (NCI).

About 79,000 compounds went through this panel and 15% of them were active in at least one assay; those are over-represented in the sample as a whole. A number with no mark means an inactive call. Active and inactive are the calls of the source. Rule as the data show it: active = growth inhibition above about 70%; inactive = the rest.

Test [1] in a line: NCI Yeast Anticancer Drug Screen. Data for the rad50 strain (AID 155).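 Also: 0% = growth of vehicle-only cultures of the same strain.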 As to conditions: S. cerevisiae rad50 strain growth inhibition, active compounds read high. The method, boiled down:
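Growth of the mutant yeast was measured after compound exposure and referenced to vehicle-treated cultures.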

Test [2] is described as follows: NCI Yeast Anticancer Drug Screen. Data for the mec2-1 strain (AID 157). As to conditions: S. cerevisiae mec2-1 strain, active compounds read high. The method, boiled down:
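Test agents were screened against the mec2-1 yeast strain, with defined DNA repair or cell cycle alteration. Growth was scored as inhibition against vehicle-only controls.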

A short description of test [3]: NCI Yeast Anticancer Drug Screen. Data for the sgs1 mgt1 strain (AID 161).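 Also: 0% = growth of cultures given vehicle only.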 As to conditions: S. cerevisiae sgs1 mgt1 strain, active compounds read high. The method, boiled down: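 Inhibition of yeast growth, normalised to vehicle-treated controls, is reported for a strain bearing genetic alterations in DNA damage repair.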
Test [4] in a line: NCI Yeast Anticancer Drug Screen. Data for the cln2 rad14 strain (AID 165).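 Also: 0% = growth equal to vehicle treated cultures.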 As to conditions: S. cerevisiae cln2 rad14 strain, active compounds read high. The method, boiled down:
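Growth of compound-exposed yeast (cln2 rad14 genotype) measured and expressed as inhibition relative to vehicle.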

Test [5] can be described thus: NCI Yeast Anticancer Drug Screen. Data for the bub3 strain (AID 167). Particulars: S. cerevisiae bub3 mutant strain, active compounds read high. The method, boiled down:
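Whole-cell yeast assay. The mutant strain was incubated with compounds, and growth inhibition was determined by comparison with vehicle-treated cells.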

The nature of test [6]: NCI Yeast Anticancer Drug Screen. Data for the mlh1 rad18 strain (AID 175). As to conditions: S. cerevisiae mlh1 rad18 strain growth inhibition, active compounds read high. The method, boiled down:
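In this whole-cell yeast screen, a strain with altered DNA damage repair is challenged with compound, and its growth is measured against matched vehicle-treated controls.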

Setting [7] is: at 5.0 µM (retest, dose inferred, filed as 0.5).
The mark [8] stands for this setting: at 50.0 µM (retest, dose inferred, filed as 5.0).

As for `COC(=O)CCC(NC(=S)N/N=C(\C)c1cnc2ccccc2n1)C(=O)OC` (configuration not stated), the growth inhibition in test [1] (setting [7]) was 12%; in test [1] (setting [8]), 12%; in test [1] (at 50.0 µM) it was 34.1%; in test [2] (setting [7]), 1%; in test [2] (setting [8]), 1%; in test [2] (at 50.0 µM) it was 16.2%. For the same compound, the growth inhibition was -5% in test [3] (setting [7]); -5% in test [3] (setting [8]); 67.1% in test [3] (at 50.0 µM); 10% in test [4] (setting [7]); 10% in test [4] (setting [8]); 11.1% in test [4] (at 50.0 µM). In addition, the growth inhibition in test [5] (setting [7]) was 12%; in test [5] (setting [8]), 12%; in test [5] (at 50.0 µM), 26.8%; in test [6] (setting [7]), 15%; in test [6] (setting [8]) it was 15%; in test [6] (at 50.0 µM) it was 31.4%.

For `CCCCCCCCCCCN1C(=O)c2ccccc2S1(=O)=O`, the growth inhibition in test [1] (setting [7]) was -3%; in test [1] (setting [8]), 78% (active); in test [1] (at 50.0 µM) it was -22.4%; in test [2] (setting [7]), -2%; in test [2] (setting [8]), 54%; in test [2] (at 50.0 µM), 0.5%. Also, the growth inhibition is 0% in test [3] (setting [7]); 80% (active) in test [3] (setting [8]); -11.4% in test [3] (at 50.0 µM); -14% in test [4] (setting [7]); 34% in test [4] (setting [8]); 58.8% in test [4] (at 50.0 µM). Moreover, the growth inhibition is 0% in test [5] (setting [7]); 79% (active) in test [5] (setting [8]); 9.4% in test [5] (at 50.0 µM); 0% in test [6] (setting [7]); 95% (active) in test [6] (setting [8]); 32.4% in test [6] (at 50.0 µM).

`Nc1cc(Cl)ccc1SSc1ccc(Cl)cc1N`: the growth inhibition in test [1] (setting [7]) was 11%; in test [1] (setting [8]), 58%; in test [1] (at 50.0 µM), 49%; in test [2] (setting [7]) it was 67%; in test [2] (setting [8]), 90% (active); in test [2] (at 50.0 µM), 32.5%. Moreover, the growth inhibition in test [3] (setting [7]) is 46%; in test [3] (setting [8]), 65%; in test [3] (at 50.0 µM), 48.6%; in test [4] (setting [7]) it was 22%; in test [4] (setting [8]), 39%; in test [4] (at 50.0 µM) it was -74.8%. Besides, the growth inhibition in test [5] (setting [7]) was 58%; in test [5] (setting [8]), 98% (active); in test [5] (at 50.0 µM), 50.6%; in test [6] (setting [7]), 35%; in test [6] (setting [8]) it was 51%; in test [6] (at 50.0 µM), 73.3% (active).

Take `CCN(CC)CCN(C)c1ccc(CO)c2c1C(=O)c1ccccc1S2=O` (configuration not stated): the growth inhibition in test [1] (setting [7]) is 5%; in test [1] (setting [8]) it was 74% (active); in test [1] (at 50.0 µM), 95.8% (active); in test [2] (setting [7]), -3%; in test [2] (setting [8]) it was 28%; in test [2] (at 50.0 µM), 60.9%. Besides, the growth inhibition is -5% in test [3] (setting [7]); 78% (active) in test [3] (setting [8]); 96.3% (active) in test [3] (at 50.0 µM); 2% in test [4] (setting [7]); 23% in test [4] (setting [8]); 33.5% in test [4] (at 50.0 µM). Further, the growth inhibition is 2% in test [5] (setting [7]); 9% in test [5] (setting [8]); 82.4% (active) in test [5] (at 50.0 µM); -1% in test [6] (setting [7]); 73% (active) in test [6] (setting [8]); 97.9% (active) in test [6] (at 50.0 µM).

In the case of `NNC(=S)Nc1ccccc1`, the growth inhibition was 3% in test [1] (setting [7]); 5% in test [1] (setting [8]); -7.25% in test [1] (at 50.0 µM); -3% in test [2] (setting [7]); 1% in test [2] (setting [8]); 79.9% (active) in test [2] (at 50.0 µM). Moreover, the growth inhibition is -1% in test [3] (setting [7]); 1% in test [3] (setting [8]); -14.6% in test [3] (at 50.0 µM); 5% in test [4] (setting [7]); -4% in test [4] (setting [8]); -28.9% in test [4] (at 50.0 µM). Moreover, the growth inhibition in test [5] (setting [7]) is 1%; in test [5] (setting [8]) it was -1%; in test [5] (at 50.0 µM), 2.2%; in test [6] (setting [7]), -1%; in test [6] (setting [8]), 10%; in test [6] (at 50.0 µM), 8.05%.

For `CN(C)Cc1ccccc1C(=O)C(=O)c1ccccc1CN(C)C`, the growth inhibition is -9% in test [1] (setting [7]); 48% in test [1] (setting [8]); -3.15% in test [1] (at 50.0 µM); 1% in test [2] (setting [7]); 70% (active) in test [2] (setting [8]); 3% in test [2] (at 50.0 µM). Also, the growth inhibition is -5% in test [3] (setting [7]); 3% in test [3] (setting [8]); -6.5% in test [3] (at 50.0 µM); 9% in test [4] (setting [7]); 0% in test [4] (setting [8]); 46.3% in test [4] (at 50.0 µM). Moreover, the growth inhibition in test [5] (setting [7]) was 10%; in test [5] (setting [8]) it was 7%; in test [5] (at 50.0 µM) it was 57.8%; in test [6] (setting [7]) it was -4%; in test [6] (setting [8]), 73% (active); in test [6] (at 50.0 µM) it was 6.45%.

In the case of `Cc1ccc(SC2C(=O)C3(C)CCC2C3(C)C)cc1` (configuration not stated), the growth inhibition in test [1] (setting [7]) was -1%; in test [1] (setting [8]), 32%; in test [1] (at 50.0 µM), 64.2%; in test [2] (setting [7]), -1%; in test [2] (setting [8]), 27%; in test [2] (at 50.0 µM) it was 28.8%. Further, the growth inhibition in test [3] (setting [7]) is -2%; in test [3] (setting [8]) it was 44%; in test [3] (at 50.0 µM), 72.2% (active); in test [4] (setting [7]), -1%; in test [4] (setting [8]) it was 1%; in test [4] (at 50.0 µM) it was -21.7%. In addition, the growth inhibition in test [5] (setting [7]) is 2%; in test [5] (setting [8]), 28%; in test [5] (at 50.0 µM), 37.5%; in test [6] (setting [7]), 0%; in test [6] (setting [8]) it was 52%; in test [6] (at 50.0 µM), 82% (active).

For the compound `COc1ccc(-c2cc(=O)c3c(C)ccnc3[nH]2)cc1`, the growth inhibition is 58% in test [1] (setting [7]); 58% in test [1] (setting [8]); 87.2% (active) in test [1] (at 50.0 µM); 43% in test [2] (setting [7]); 43% in test [2] (setting [8]); 83.2% (active) in test [2] (at 50.0 µM). Moreover, the growth inhibition was 54% in test [3] (setting [7]); 54% in test [3] (setting [8]); 82.5% (active) in test [3] (at 50.0 µM); 20% in test [4] (setting [7]); 20% in test [4] (setting [8]); 65.8% in test [4] (at 50.0 µM). For the same compound, the growth inhibition in test [5] (setting [7]) was 25%; in test [5] (setting [8]), 25%; in test [5] (at 50.0 µM) it was 81.8% (active); in test [6] (setting [7]) it was 39%; in test [6] (setting [8]) it was 39%; in test [6] (at 50.0 µM) it was 81.5% (active).

`CCC[N+]1=C(/C=C/c2cc(C)c3cccnc3c2O)C(C)(C)c2ccccc21`: the growth inhibition is 12% in test [1] (setting [7]); 94% (active) in test [1] (setting [8]); 93.7% (active) in test [1] (at 50.0 µM); 27% in test [2] (setting [7]); 95% (active) in test [2] (setting [8]); 90.3% (active) in test [2] (at 50.0 µM). In addition, the growth inhibition in test [3] (setting [7]) was 7%; in test [3] (setting [8]), 93% (active); in test [3] (at 50.0 µM), 86.5% (active); in test [4] (setting [7]), -7%; in test [4] (setting [8]), 90% (active); in test [4] (at 50.0 µM), 81.8% (active). Also, the growth inhibition in test [5] (setting [7]) is 4%; in test [5] (setting [8]), 93% (active); in test [5] (at 50.0 µM), 92% (active); in test [6] (setting [7]), 19%; in test [6] (setting [8]), 93% (active); in test [6] (at 50.0 µM), 93% (active).
